The supplement of paper PMC12645437, “Orthogonal IMiD-Degron Pairs Induce Selective Protein Degradation in Cells” (ACS Chemical Biology, 2025)
Over roughly 8,300 sequences, “log2 fold change of degron read counts, EGFP-low vs EGFP+ sorted cells (limma voom), compound-induced degradation” has its median near -1.1; the highest 2% begin near 3.2. Only a selection was taken, and the highest values are over-represented in it overall.

T1: CRBN, Q96SW2
T1 chain: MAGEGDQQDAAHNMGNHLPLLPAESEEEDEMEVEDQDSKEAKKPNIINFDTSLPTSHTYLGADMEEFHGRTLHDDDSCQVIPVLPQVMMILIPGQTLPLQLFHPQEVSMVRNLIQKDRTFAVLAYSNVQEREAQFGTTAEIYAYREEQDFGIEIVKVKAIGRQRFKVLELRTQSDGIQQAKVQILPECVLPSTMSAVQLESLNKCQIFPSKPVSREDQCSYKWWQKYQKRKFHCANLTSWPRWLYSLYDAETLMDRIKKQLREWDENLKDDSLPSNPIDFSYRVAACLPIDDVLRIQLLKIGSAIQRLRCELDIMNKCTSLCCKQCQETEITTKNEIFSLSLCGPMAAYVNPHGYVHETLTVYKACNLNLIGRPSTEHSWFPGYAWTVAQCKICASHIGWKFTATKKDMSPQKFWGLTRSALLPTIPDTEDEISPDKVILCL


Target: T1, CRBN, Q96SW2
Assay: log2 fold change of degron read counts, EGFP-low vs EGFP+ sorted cells (limma voom), compound-induced degradation; higher = more compound-induced degradation of the degron-EGFP fusion; degrons are variants of IKZF1/3 zinc finger 2; compound dose not given here
Conditions: Jurkat, 18 h
[1] = compound: compound 19 (5-tert-butyl-thalidomide)
[2] = compound: compound 22 (5-morpholino-thalidomide)
[3] = compound: compound 33 (diphenyl IMiD analogue)
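Note: pooled lentiviral library of zinc finger degron-EGFP fusions in mCherry-positive Jurkat cells, FACS-sorted after compound exposure, with degron abundance counted by next-generation sequencing.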

| Sequence | log2 fold change of degron read counts [1] | log2 fold change of degron read counts [2] | log2 fold change of degron read counts [3] | log2 fold change of degron read counts (compound: thalidomide) |
| --- | --- | --- | --- | --- |
| FECEICGRSFTQKGNLLRHIKL [46F_47E_49E_50I_52G_53R_54S_55F_67L_, Q9UKT9] | -2.51 | -3.16 | -1.24 | -1.32 |
| FNCEQCGAWFTQKGNLLRHIKL [46F_47N_49E_50Q_52G_53A_54W_55F_67L_, Q9UKT9] | -2.53 | -2.58 | -2.99 | -2.13 |
| FLCDICGADFTQKGNLLRHIKL [46F_47L_49D_50I_52G_53A_54D_55F_67L_, Q9UKT9] | -2.36 | -3.49 | -2.12 | -2.22 |
| FHCPICGRNFTQKGNLLRHIKL [46F_47H_49P_50I_52G_53R_54N_55F_67L_, Q9UKT9] | -0.818 | -0.983 | -0.208 | -0.527 |
| FECEICGADFTQKGNLLRHIKL [46F_47E_49E_50I_52G_53A_54D_55F_67L_, Q9UKT9] | -1.96 | -2.74 | 0.273 | 0.225 |
| LVCPICGFNCTQKGNLLRHIKL [46L_47V_49P_50I_52G_53F_54N_55C_67L_, Q9UKT9] | -0.376 | 1.56 | 1.51 | 2.74 |
| LWCPICGFPCTQKGNLLRHIKL [46L_47W_49P_50I_52G_53F_54P_55C_67L_, Q9UKT9] | 1.54 | 1.47 | 1.88 | 1.22 |
| FMCPICGAMFTQKGNLLRHIKL [46F_47M_49P_50I_52G_53A_54M_55F_67L_, Q9UKT9] | -0.414 | -0.22 | 1.72 | 0.511 |
| FQCPICGAFFTQKGNLLRHIKL [46F_47Q_49P_50I_52G_53A_54F_55F_67L_, Q9UKT9] | -1.33 | -0.0266 | 2.3 | 2.67 |
| FACPICGADFTQKGNLLRHIKL [46F_47A_49P_50I_52G_53A_54D_55F_67L_, Q9UKT9] | 2.75 | 0.745 | 0.673 | 0.2 |
| FMCPICGADFTQKGNLLRHIKL [46F_47M_49P_50I_52G_53A_54D_55F_67L_, Q9UKT9] | -1.3 | -0.0353 | 2.99 | 1.23 |
| FICPICGHPFTQKGNLLRHIKL [46F_47I_49P_50I_52G_53H_54P_55F_67L_, Q9UKT9] | -1.76 | -0.823 | -0.563 | 0.027 |
| FQCPICGRPFTQKGNLLRHIKL [46F_47Q_49P_50I_52G_53R_54P_55F_67L_, Q9UKT9] | 0.103 | 1.27 | 0.384 | 2.92 |
| FQCPICGAPFTQKGNLLRHIKL [46F_47Q_49P_50I_52G_53A_54P_55F_67L_, Q9UKT9] | 3.38 | 3.6 | 2.53 | 3.65 |
| FACPICGAMFTQKGNLLRHIKL [46F_47A_49P_50I_52G_53A_54M_55F_67L_, Q9UKT9] | 2.8 | 1.12 | 0.702 | 0.265 |
| FICPICGADFTQKGNLLRHIKL [46F_47I_49P_50I_52G_53A_54D_55F_67L_, Q9UKT9] | -0.647 | 0.966 | 1.15 | 1.89 |
| FICPICGAPFTQKGNLLRHIKL [46F_47I_49P_50I_52G_53A_54P_55F_67L_, Q9UKT9] | 1.94 | 3.65 | 2.52 | 3.16 |
| FACPICGAPFTQKGNLLRHIKL [46F_47A_49P_50I_52G_53A_54P_55F_67L_, Q9UKT9] | 3.7 | 3.03 | 1.56 | 2.64 |
| FMCPICGAPFTQKGNLLRHIKL [46F_47M_49P_50I_52G_53A_54P_55F_67L_, Q9UKT9] | 3.36 | 3.49 | 3.09 | 2.98 |
| FDCNICGAQFTQKGNLLRHIKL [46F_47D_49N_50I_52G_53A_54Q_55F_67L_, Q9UKT9] | -0.355 | -0.127 | -0.237 | 0.552 |

| Sequence | log2 fold change of degron read counts [1] | log2 fold change of degron read counts [2] | log2 fold change of degron read counts [3] | log2 fold change of degron read counts (compound: thalidomide) |
| --- | --- | --- | --- | --- |
| FRCEQCGALFTQKGNLLRHIKL [46F_47R_49E_50Q_52G_53A_54L_55F_67L_, Q9UKT9] | -3.49 | -2.97 | -0.178 | -1.64 |
| FRCPICGHTFTQKGNLLRHIKL [46F_47R_49P_50I_52G_53H_54T_55F_67L_, Q9UKT9] | -2.68 | -2.91 | -2.15 | -2.02 |
| FSCEICGRYFTQKGNLLRHIKL [46F_47S_49E_50I_52G_53R_54Y_55F_67L_, Q9UKT9] | -0.304 | -1.64 | -1.28 | -1.44 |
| FDCNICGARFTQKGNLLRHIKL [46F_47D_49N_50I_52G_53A_54R_55F_67L_, Q9UKT9] | 1.3 | 0.634 | -0.123 | 1.24 |
| LFCPICGFMCTQKGNLLRHIKL [46L_47F_49P_50I_52G_53F_54M_55C_67L_, Q9UKT9] | 2.71 | 2.77 | 2.05 | 0.947 |
| FQCPICGRDFTQKGNLLRHIKL [46F_47Q_49P_50I_52G_53R_54D_55F_67L_, Q9UKT9] | -1.62 | -1.68 | 0.2 | 1.58 |
| FECPQCGAVFTQKGNLLRHIKL [46F_47E_49P_50Q_52G_53A_54V_55F_67L_, Q9UKT9] | -2.29 | -2.41 | 0.278 | 0.0294 |
| FHCDICGAPFTQKGNLLRHIKL [46F_47H_49D_50I_52G_53A_54P_55F_67L_, Q9UKT9] | 3.18 | 2.85 | 1.67 | 0.346 |
| FWCPICGAPFTQKGNLLRHIKL [46F_47W_49P_50I_52G_53A_54P_55F_67L_, Q9UKT9] | 3.28 | 3.35 | 2.63 | 1.37 |
| FGCPICGAPFTQKGNLLRHIKL [46F_47G_49P_50I_52G_53A_54P_55F_67L_, Q9UKT9] | 3.74 | 2.38 | 1.84 | 1.66 |
| FGCPICGADFTQKGNLLRHIKL [46F_47G_49P_50I_52G_53A_54D_55F_67L_, Q9UKT9] | 1.78 | 0.634 | 1.7 | 0.267 |
| FTCPICGAPFTQKGNLLRHIKL [46F_47T_49P_50I_52G_53A_54P_55F_67L_, Q9UKT9] | 2.68 | 3.44 | 2.65 | 3.25 |
| FWCPICGAMFTQKGNLLRHIKL [46F_47W_49P_50I_52G_53A_54M_55F_67L_, Q9UKT9] | 2.54 | 2.77 | 2 | 0.329 |
| FHCPICGAPFTQKGNLLRHIKL [46F_47H_49P_50I_52G_53A_54P_55F_67L_, Q9UKT9] | 3.64 | 3.39 | 2.87 | 2.28 |
| FWCNICGAPFTQKGNLLRHIKL [46F_47W_49N_50I_52G_53A_54P_55F_67L_, Q9UKT9] | 2.88 | 2.66 | 1.69 | 0.25 |
| FTCPICGADFTQKGNLLRHIKL [46F_47T_49P_50I_52G_53A_54D_55F_67L_, Q9UKT9] | -0.0637 | 1.88 | 2.02 | 2.53 |
| FGCNICGAPFTQKGNLLRHIKL [46F_47G_49N_50I_52G_53A_54P_55F_67L_, Q9UKT9] | 0.653 | 0.355 | 0.00441 | -0.248 |
| FHCPICGADFTQKGNLLRHIKL [46F_47H_49P_50I_52G_53A_54D_55F_67L_, Q9UKT9] | -0.22 | -0.857 | 0.863 | -0.761 |
| FTCPICGHPFTQKGNLLRHIKL [46F_47T_49P_50I_52G_53H_54P_55F_67L_, Q9UKT9] | -1.82 | -0.901 | 0.0444 | 0.479 |
